Compound activity: PubChem, Small Molecule Screening Facility, UW Madison
RMI FANCM FP: inhibitors of human RMI core complex binding to FANCM MM2; 0.58% of 70,000 active; FP signal (polarization) at 33 µM; Fluorescence polarization, RMI core complex with F-MM2 peptide; stronger effect = lower value; AID 1159607; in the data active = FP signal below about 40
Starred values were filed as active, the others as inactive; ! = a repeat was not active. This is one part of a sample in which hits are shown more often than they occur.

SMILES	RMI FANCM FP
COC(=O)[C@]1(C)CC[C@]2(C)CC[C@]3(C)C4=CCc5c(cc(O)c(O)c5C)[C@]4(C)CC[C@@]3(C)C2C1 (stereo not given in full)	13*
Nc1ncnc2c1ncn2C1OC2COP(O)(=S)O[C@@H]2[C@@H]1O (stereo not given in full)	50
CC(=O)O[C@@H]1CC[C@]2(C)C3CC[C@]4(C)C(=O)CCC4C3CC[C@H]2C1 (stereo not given in full)	64
O=C(/C=C/c1ccccc1)Nc1ccc(Br)cc1C(=O)c1ccccc1Cl	55
COc1ccccc1Cn1c(N)c(C(N)=O)c2nc3ccccc3nc21	115
Cc1ccccc1Cn1cccc(C(=O)Nc2cccc(Cl)c2Cl)c1=O	10*
Cc1csc(CN2CCN(C(=O)COc3ccccc3F)CC2)n1	62
CNC(=O)O/N=C(/N)c1nn(C(=O)NC)cc1Br	48
Cc1nn(C(C)(C)C)c(C)c1/C=N\OC(=O)Nc1cccc(C(F)(F)F)c1	40
Cc1ccc(C)c(Cn2cccc(C(=O)Nc3ccc(F)c([N+](=O)[O-])c3)c2=O)c1	51
C=C1[C@@H]2CC[C@H]3[C@]4(C)C[C@H](O[C@H]5O[C@H](CO)[C@@H](OS(=O)(=O)O)[C@H](OS(=O)(=O)O)[C@H]5OC(=O)CC(C)C)C[C@@H](C(=O)O)[C@H]4CC[C@]3(C2)[C@H]1O	55
NC1=NC(=O)C(c2ccccc2)O1 (stereo not given)	17*
N#CC(c1c[nH]c2ccccc12)N1CCCCC1 (stereo not given)	63
O=C(N1CCCCC1)C(Cl)(Cl)Cl	64
Cc1sc2nc3n(c(=O)c2c1C)CC(Br)C(c1ccccc1)S3 (stereo not given)	49
CC[C@@H](CO)NC(=O)[C@@H]1C=C2c3cccc4[nH]cc(c34)C[C@H]2N(C)C1	4*!
COc1ccc2c3c([nH]c2c1)C(C)=NCC3	35*!
CC(=O)c1cccc(NC(=O)c2cccn(Cc3ccccc3C)c2=O)c1	63
Cc1nc(C)c(Oc2ccc(Cl)cc2Cl)c(OC(=O)N(C)C)n1	52
CC(N)Cc1ccc(O)cc1 (stereo not given)	63
CCN(CC)CCN(C(=O)Cc1ccc2c(c1)OCO2)c1nc2c(F)cccc2s1	80
CC(C)=CCCC1(C)C=Cc2c(O)c3c(c(CC=C(C)C)c2O1)OC12C(=CC4CC1C(C)(C)OC2(C/C=C(/C)C(=O)O)C4=O)C3=O (stereo not given)	56
Cc1csc(NC(=O)c2cccn(Cc3ccccc3Cl)c2=O)n1	57
Cc1cccc(NC(=O)c2cccn(Cc3ccc(Br)cc3)c2=O)c1C	50
C[C@@H]1C(=O)O[C@H]2[C@H]1CC[C@@]1(C)C=CC(=O)[C@@]3(C)O[C@@]213	31*!
C=C(C)[C@H]1Cc2c(ccc3c2O[C@@H]2COc4cc(OC)c(OC)cc4[C@@H]2C3=O)O1	56
O=C(Cc1csc2nc(-c3ccccc3)cn12)N1CCN(Cc2ccccc2)CC1	63
O=c1[nH]c(O)c(C=Nc2nccs2)c(=O)[nH]1	68
CN(C)c1ccc(CCN)cc1	70
N[C@@H](CCl)C(=O)O	52
